Assay outcomes as filed in PubChem BioAssay.
SARS 3CLpro inh-1: SARS-CoV 3CLpro protease inhibition. recombinant SARS-CoV 3CLpro, quenched FRET peptide cleavage. inhibition, % at 6 µM. 290,000 compounds, 0.14% hits. AID 1706. P0C6X7; in the data active means inhibition above about 12%
MazEF act: MazEF (E. coli) toxin RNase activation; P0AE70; FAM/BHQ RNA-DNA oligo cleavage fluorescence, 5 h; activation, % at 20 µM; 350,000 compounds, 0.32% hits; AID 504720; in the data active means activation above about 50%
Target sequence (P0AE70 whole entry, looked up): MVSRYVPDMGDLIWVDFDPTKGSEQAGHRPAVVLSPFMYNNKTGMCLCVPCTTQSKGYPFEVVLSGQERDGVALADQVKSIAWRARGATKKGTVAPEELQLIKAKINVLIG
PfHsp40 yeast: rescue of PfHsp40-mediated yeast toxicity; AID 504582; 340,000 compounds, 0.68% hits; growth rescue, % at 12.5 µM; S. cerevisiae expressing PfHsp40, growth rescue, ATP luminescence; in the data active means growth rescue above about 28%, passing the limit was not always enough;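 further: yeast W303a lacking pdr1 and pdr3 grown in galactose medium; growth measured after three days at 30 °C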
Vc quorum ag: quorum light induction in luxS cqsA deficient V. cholerae | V. cholerae BH1578 lux reporter, luminescence, 6 h | activation, % at 18.7 µM | 350,000 compounds, 0.16% hits | AID 588436; in the data active means activation mostly above about 9.7%, no sharp cut-off
DUSP3 inh: blocks human VHR1 dual specificity phosphatase; 290,000 compounds, 0.52% hits; recombinant VHR phosphatase, pNPP absorbance; inhibition, % at 13.3 µM; in the data active means inhibition above about 50%
Target sequence (P51452 whole entry, looked up): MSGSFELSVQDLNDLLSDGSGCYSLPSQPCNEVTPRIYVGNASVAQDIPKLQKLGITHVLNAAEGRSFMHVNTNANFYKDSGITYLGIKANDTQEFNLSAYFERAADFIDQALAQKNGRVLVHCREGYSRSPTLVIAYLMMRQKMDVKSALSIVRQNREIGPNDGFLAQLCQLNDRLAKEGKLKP
BJeLR lethal: BJeLR cell viability loss; AID 1554; 300,000 compounds, 0.17% hits; BJeLR (HRASV12) viability, CellTiter-Glo ATP luminescence, 48 h; inhibition, % (no concentration beside the values); in the data active means inhibition above about 50%
SARS 3CLpro inh-2: SARS 3CLpro inhibition, confirmation assay | inhibition, % at 6 µM | QFRET protease activity assay | shares compounds with SARS 3CLpro inh-1 | 380 compounds, 36% hits; in the data active means inhibition above about 13%
* marks the source's active call; other numbers are inactive results; i = inactive; / = not tested or not shown. Only some compounds are listed: those with a hit (about 1.7% of all), similar ones and a draw of the others.

SMILES | SARS 3CLpro inh-1 | MazEF act | PfHsp40 yeast | Vc quorum ag | DUSP3 inh | BJeLR lethal | SARS 3CLpro inh-2
CCCNC(=O)C1(C)CCN(C(=O)c2cccc(C#N)c2)C1 (configuration not stated) | / | / | / | -4.5 | / | / | /
Cc1cc(C)c2c(N)c(C(=O)NC3CC3)sc2n1 | -8.3 | 2.2 | 1.1 | i | 18.9 | -1.8 | /
COc1ccccc1/C=C/CN1CCCC(CO)(CCc2ccccc2)C1 (configuration not stated) | 1.7 | 5.1 | -2.3 | 1.4 | 17.9 | -7.1 | /
Cc1ccc(C(=O)Oc2ccc3c(c2)ncn3C)cc1 | 21.8* | -0.6 | 0.5 | i | 4.5 | -11.1 | 31.3*
CCN(c1ccc(OC)cc1)S(=O)(=O)c1nnc(NC(=O)COc2ccc(C)cc2)s1 | 12.6* | -0.2 | -0.2 | -0.3 | -9.3 | 1.3 | 0.7
COCCOC(=O)/C(C#N)=C/c1cn(Cc2ccccc2)nc1-c1cccnc1 | 15.8* | -1.9 | 1.0 | i | 2.0 | 6.1 | 1.8
COc1ccc(C(=O)Oc2cccnc2)cc1 | 25.2* | -5.2 | 0.4 | i | 14.0 | -4.2 | 39.0*
CSc1ncccc1C(=O)NNc1cc(Cl)ccc1Cl | -1.4 | -1.6 | 0.1 | -0.4 | -17.8 | 7.9 | /
CCN(CCn1cccn1)Cc1ccccc1OCC(O)CN1CCc2ccccc2C1 (configuration not stated) | -0.3 | -2.6 | 1.2 | -0.4 | 21.9 | -0.6 | /
COc1cc(C(=O)Nc2ccc(N3CCN(C(=O)c4ccc(C)cc4)CC3)cc2)cc(OC)c1OC | 14.2* | 5.9 | -1.8 | -1.6 | -7.2 | -2.1 | 0.3
COc1ccc(CNC(=O)c2cc(-c3ccncc3)nc3c(C)cc(C)cc23)cc1OC | -0.3 | 11.8 | -0.4 | -2.4 | 57.4* | 5.6 | /
O=C1CC(N2CCN(C/C=C/c3ccccc3)CC2)C(=O)N1Cc1cccs1 (configuration not stated) | 16.2* | 3.9 | -0.1 | 0.4 | 17.0 | 0.7 | -2.2
COc1cccc(NC(=O)COc2cccc3c2CCNC3=O)c1 | / | 7.6 | 0.9 | i | / | 3.2 | /
Cc1cc(O)c(C(=O)/C=C/c2cccc([N+](=O)[O-])c2)c(=O)o1 | 1.6 | -3.3 | 8.9 | i | -0.1 | 8.7 | /
CCn1ncc(/C=N\NC(=O)c2ccc3c(c2)c(C)c(C)n3Cc2ccccc2)c1C | -1.4 | -5.4 | 0.2 | i | 15.2 | 4.9 | /
Cn1cnc2cc(OC(=O)c3ccccc3)ccc21 | 14.8* | 0.8 | -0.6 | -12.5 | 8.7 | -7.1 | 10.3
CSc1nsc(NC(=O)OCc2ccc(Cl)cc2)n1 | 12.5* | 0.2 | 2.9 | 0.3 | -1.9 | -7.4 | 2.5
COc1ccc(N=C2SCC(c3ccc([N+](=O)[O-])cc3)=NN2CCO)cc1 | 10.2 | 6.6 | 7.0 | -1.0 | -0.3 | -14.0 | /
O=C(Oc1cccnc1)c1ccccc1[N+](=O)[O-] | 19.8* | 9.1 | 0.4 | -0.5 | -6.9 | 0.1 | 50.8*
CN(C)S(=O)(=O)c1ccc2c(c1)nc(CCC(=O)NCc1ccc(Cl)cc1)n2C | -5.2 | -17.6 | 45.2* | i | 9.6 | -1.1 | /
Cc1cc(C(=O)N2CCN(c3ccc(F)cc3)CC2)on1 | -2.0 | 11.9 | 0.4 | -0.5 | -2.3 | 11.7 | /
CC(=O)c1cccc(NC(=O)C(C)OC(=O)CN2C(=O)NC(C)(C)C2=O)c1 (configuration not stated) | / | -0.2 | 0.1 | i | / | / | /
NC(=O)c1cc2ccc(O)cc2oc1=NCc1ccccc1 | 1.9 | 785.0* | -0.7 | -1.0 | 26.7 | -4.7 | /
O=C(NCC(=O)N1CCN(Cc2ccccc2)CC1)c1ccc(Br)cc1 | 12.3* | 2.5 | 0.1 | -0.6 | 12.5 | 5.6 | 1.5
O=C(CSc1ncnc2scc(-c3ccccc3)c12)Nc1ccc(C(=O)O)cc1 | 12.8* | 0.9 | 0.9 | i | 22.8 | 4.8 | 6.1
O=C(NCCCn1ccnc1)Nc1ccc(Cl)cc1 | -1.2 | 0.1 | -1.4 | 0.9 | 13.0 | 3.1 | /
CCN(CC)C(=O)c1[nH]cnc1C(=O)NCC(=O)OC(C)(C)C | 3.2 | -6.8 | 2.0 | i | 12.7 | 5.6 | /
O=C(CN1C(=O)c2ccccc2C1=O)Oc1ccc(F)cc1 | 12.5* | / | / | / | -5.7 | 1.8 | 9.9
O=C(CSc1nc2[nH]c(=O)cc(O)c2s1)Nc1cc(Cl)cc(Cl)c1 | 6.3 | 1.7 | 9.1 | -0.2 | 15.8 | 2.0 | /
Cn1cnc2cc(NC(=O)c3ccc(Cl)cc3)ccc21 | 32.6* | -4.4 | -0.7 | -0.2 | 29.3 | -13.0 | 31.5*
